Measured values published in the supplement of paper PMC10849652.
Targets with a hit are over-represented here; the source holds about 7,900 in all. About 0.6% of all pairs of compound and target were hits. A number with no mark means an inactive call.

Key:
Assay in all cases: log2 fold change, soluble protein after heating vs DMSO (PISA); higher = thermal stabilisation; K562 cells, 10 uM, 30 min; active = over 0.2 and 3.5 SD of the protein, either way, in both replicates (recomputed)
volasertib = compound: CC[C@@H]1C(=O)N(C)c2cnc(Nc3ccc(C(=O)N[C@H]4CC[C@H](N5CCN(CC6CC6)CC5)CC4)cc3OC)nc2N1C(C)C [volasertib]
Method in brief: (§1)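 K562 cells at 2×10^6 cells/mL were given 10 μM compound for 30 min. Aliquots then went through 3 min of heating across 48°C-58°C, were pooled, and were extracted in PBS with 0.5% NP-40 at 4°C, and the supernatant after 21,000xg for 90 min was quantified by TMTpro 16plex LC-MS/MS with channel sums equalised. Thermal stability relative to control samples, from duplicates, is given as log2 fold change.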

[1] = compound: CC[C@H](C)N1C=C(C2=C(C=C(C=C21)C3=CN=C(C=C3)N4CCNCC4)C(=O)NCC5=C(C=C(NC5=O)C)C)C
Method in brief: as §1

epoxomicin = compound: CC[C@H](C)[C@@H](C(=O)N[C@@H]([C@@H](C)O)C(=O)N[C@@H](CC(C)C)C(=O)[C@]1(CO1)C)NC(=O)[C@H]([C@@H](C)CC)N(C)C(=O)C [epoxomicin]
Method in brief: as §1

[2] = compound: CCn1c(C(=O)N(C2CC2)C2CC2)cc2c3c(ncn3C)c(Nc3cc(C)n(C)n3)nc21
Method in brief: as §1

[3] = compound: CCn1cc(-c2ccnc3[nH]c(-c4cccc(CN(C)C)c4)cc23)c(-c2ccc(NC(=O)N(C)C)cc2)n1
Method in brief: as §1

[4] = compound: CN(C)CC(=O)Nc1ccc2[nH]c(=O)c3ccccc3c2c1
Method in brief: as §1

rosiglitazone = compound: CN(CCOC1=CC=C(C=C1)C[C@H]2C(=O)NC(=O)S2)C3=CC=CC=N3 (racemic) [rosiglitazone]
Method in brief: as §1

[5] = compound: CN1C2=C(C3=C1C(=O)N(N=C3)CC4=CC(=CC=C4)N)SC(=C2)S(=O)C
Method in brief: as §1

[6] = compound: CN1CCC(CNc2ccc3ncc(-c4cccc(OC(F)(F)F)c4)n3n2)CC1
Method in brief: as §1

saracatinib = compound: CN1CCN(CCOc2cc(OC3CCOCC3)c3c(Nc4c(Cl)ccc5c4OCO5)ncnc3c2)CC1 [saracatinib]
Method in brief: as §1

sotrastaurin = compound: CN1CCN(c2nc(C3=C(c4c[nH]c5ccccc45)C(=O)NC3=O)c3ccccc3n2)CC1 [sotrastaurin]
Method in brief: as §1

alvocidib = compound: CN1CC[C@H](c2c(O)cc(O)c3c(=O)cc(-c4ccccc4Cl)oc23)[C@H](O)C1 [alvocidib]
Method in brief: as §1

[7] = compound: CNC(=O)C1=CC=CC=C1NC2=NC(=NC=C2Cl)NC3=C(C=C(C=C3)N4CCOCC4)OC
Method in brief: as §1

defactinib = compound: CNC(=O)c1ccc(Nc2ncc(C(F)(F)F)c(NCc3nccnc3N(C)S(C)(=O)=O)n2)cc1 [defactinib]
Method in brief: as §1

[8] = compound: CNc1nc(-c2ccc3c(N)n[nH]c3c2)cc(N2C[C@@H](C(=O)NC3CCCCC3)CC[C@H]2C)n1
Method in brief: as §1

[9] = compound: COC(=O)[C@H](CCSC)NC(=O)C1=C(C=C(C=C1)NC[C@H](CS)N)C2=CC=CC=C2
Method in brief: as §1

Tubastatin A = compound: CN1CCc2c(c3ccccc3n2Cc2ccc(C(=O)NO)cc2)C1 [Tubastatin A]
Method in brief: as §1

[10] = compound: CC[C@@H]1C(=O)N(C)c2cnc(Nc3ccc(C(=O)NC4CCN(C)CC4)cc3OC)nc2N1C1CCCC1
Method in brief: as §1

rucaparib = compound: CNCc1ccc(-c2[nH]c3cc(F)cc4c3c2CCNC4=O)cc1 [rucaparib]
Method in brief: as §1

encorafenib = compound: COC(=O)N[C@@H](C)CNc1nccc(-c2cn(C(C)C)nc2-c2cc(Cl)cc(NS(C)(=O)=O)c2F)n1 [encorafenib]
Method in brief: as §1

Sequence of UniProt Q9Y6R0 (Q9Y6R0 whole entry, looked up): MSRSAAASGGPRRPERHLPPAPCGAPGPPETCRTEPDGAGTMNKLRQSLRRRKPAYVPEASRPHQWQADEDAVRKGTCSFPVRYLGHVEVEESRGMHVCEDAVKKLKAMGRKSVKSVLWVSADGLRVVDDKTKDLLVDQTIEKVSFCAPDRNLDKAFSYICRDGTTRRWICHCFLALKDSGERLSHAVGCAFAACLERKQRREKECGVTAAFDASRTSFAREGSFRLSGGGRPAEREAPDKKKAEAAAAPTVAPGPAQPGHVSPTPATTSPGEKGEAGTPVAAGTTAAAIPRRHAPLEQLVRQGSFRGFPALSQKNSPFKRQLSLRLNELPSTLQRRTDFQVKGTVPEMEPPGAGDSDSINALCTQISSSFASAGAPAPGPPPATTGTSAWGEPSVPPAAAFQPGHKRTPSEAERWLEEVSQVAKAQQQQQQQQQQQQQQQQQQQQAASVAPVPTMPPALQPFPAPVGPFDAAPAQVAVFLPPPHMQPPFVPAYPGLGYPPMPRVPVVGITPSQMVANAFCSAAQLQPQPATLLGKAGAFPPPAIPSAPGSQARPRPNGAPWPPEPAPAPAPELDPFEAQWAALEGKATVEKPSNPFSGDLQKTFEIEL
Sequence of UniProt Q5VVJ2 (Q5VVJ2 whole entry, looked up): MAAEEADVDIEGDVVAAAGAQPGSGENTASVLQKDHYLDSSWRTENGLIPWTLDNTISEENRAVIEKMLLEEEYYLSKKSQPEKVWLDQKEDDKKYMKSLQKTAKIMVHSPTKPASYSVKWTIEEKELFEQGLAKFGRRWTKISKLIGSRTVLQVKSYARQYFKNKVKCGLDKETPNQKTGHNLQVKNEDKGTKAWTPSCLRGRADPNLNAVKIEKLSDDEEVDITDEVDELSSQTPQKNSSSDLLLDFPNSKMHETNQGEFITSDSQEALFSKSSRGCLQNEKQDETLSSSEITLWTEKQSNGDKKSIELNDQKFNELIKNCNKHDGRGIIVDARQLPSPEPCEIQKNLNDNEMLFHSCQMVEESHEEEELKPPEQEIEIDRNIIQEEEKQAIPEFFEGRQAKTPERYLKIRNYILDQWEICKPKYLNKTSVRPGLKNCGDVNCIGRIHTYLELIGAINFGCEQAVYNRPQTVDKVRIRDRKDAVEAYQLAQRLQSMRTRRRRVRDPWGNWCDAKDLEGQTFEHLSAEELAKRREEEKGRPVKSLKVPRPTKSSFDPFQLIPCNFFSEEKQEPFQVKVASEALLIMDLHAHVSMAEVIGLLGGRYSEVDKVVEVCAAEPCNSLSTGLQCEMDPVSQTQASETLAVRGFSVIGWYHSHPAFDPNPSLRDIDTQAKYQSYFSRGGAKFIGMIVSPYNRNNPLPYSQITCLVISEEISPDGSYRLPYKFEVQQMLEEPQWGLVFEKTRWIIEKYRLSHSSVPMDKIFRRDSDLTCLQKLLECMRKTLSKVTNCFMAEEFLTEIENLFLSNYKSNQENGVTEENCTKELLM
Sequence of UniProt Q9UBD5 (Q9UBD5 whole entry, looked up): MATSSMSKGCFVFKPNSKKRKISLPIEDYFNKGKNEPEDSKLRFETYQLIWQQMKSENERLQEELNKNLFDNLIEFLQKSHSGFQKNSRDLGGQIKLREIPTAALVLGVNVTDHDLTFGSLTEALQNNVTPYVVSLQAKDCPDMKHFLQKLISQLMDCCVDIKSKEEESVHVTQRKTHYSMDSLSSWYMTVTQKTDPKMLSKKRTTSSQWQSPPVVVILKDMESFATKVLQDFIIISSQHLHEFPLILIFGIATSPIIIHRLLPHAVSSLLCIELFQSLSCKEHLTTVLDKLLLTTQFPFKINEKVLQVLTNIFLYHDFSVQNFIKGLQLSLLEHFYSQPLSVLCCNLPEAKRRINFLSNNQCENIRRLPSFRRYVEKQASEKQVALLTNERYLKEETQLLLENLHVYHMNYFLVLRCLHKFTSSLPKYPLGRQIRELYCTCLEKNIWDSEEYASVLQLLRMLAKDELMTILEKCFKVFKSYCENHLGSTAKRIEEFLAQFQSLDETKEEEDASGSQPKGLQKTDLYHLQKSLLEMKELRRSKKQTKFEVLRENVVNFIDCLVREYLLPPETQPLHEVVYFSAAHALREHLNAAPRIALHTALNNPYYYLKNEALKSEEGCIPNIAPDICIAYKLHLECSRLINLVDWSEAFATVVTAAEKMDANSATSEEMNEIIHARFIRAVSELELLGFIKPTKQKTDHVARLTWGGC
Sequence of UniProt P03891 (P03891 whole entry, looked up): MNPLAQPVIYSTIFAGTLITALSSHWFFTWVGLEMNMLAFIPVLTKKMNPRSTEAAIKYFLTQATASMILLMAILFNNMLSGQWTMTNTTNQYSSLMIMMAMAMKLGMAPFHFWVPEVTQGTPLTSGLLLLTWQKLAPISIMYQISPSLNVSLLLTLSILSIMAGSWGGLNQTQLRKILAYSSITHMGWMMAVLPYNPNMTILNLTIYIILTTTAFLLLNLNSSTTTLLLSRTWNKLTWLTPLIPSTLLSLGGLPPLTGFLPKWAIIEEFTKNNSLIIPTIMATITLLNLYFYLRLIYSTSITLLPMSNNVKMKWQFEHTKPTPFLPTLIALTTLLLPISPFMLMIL
Sequence of UniProt Q9BT67 (Q9BT67 whole entry, looked up): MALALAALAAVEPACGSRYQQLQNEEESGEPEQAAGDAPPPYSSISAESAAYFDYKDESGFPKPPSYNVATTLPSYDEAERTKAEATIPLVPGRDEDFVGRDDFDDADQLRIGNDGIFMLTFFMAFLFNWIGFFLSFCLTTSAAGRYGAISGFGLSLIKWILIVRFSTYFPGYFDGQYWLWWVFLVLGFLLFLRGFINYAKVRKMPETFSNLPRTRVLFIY
Sequence of UniProt Q4G0T1 (Q4G0T1 whole entry, looked up): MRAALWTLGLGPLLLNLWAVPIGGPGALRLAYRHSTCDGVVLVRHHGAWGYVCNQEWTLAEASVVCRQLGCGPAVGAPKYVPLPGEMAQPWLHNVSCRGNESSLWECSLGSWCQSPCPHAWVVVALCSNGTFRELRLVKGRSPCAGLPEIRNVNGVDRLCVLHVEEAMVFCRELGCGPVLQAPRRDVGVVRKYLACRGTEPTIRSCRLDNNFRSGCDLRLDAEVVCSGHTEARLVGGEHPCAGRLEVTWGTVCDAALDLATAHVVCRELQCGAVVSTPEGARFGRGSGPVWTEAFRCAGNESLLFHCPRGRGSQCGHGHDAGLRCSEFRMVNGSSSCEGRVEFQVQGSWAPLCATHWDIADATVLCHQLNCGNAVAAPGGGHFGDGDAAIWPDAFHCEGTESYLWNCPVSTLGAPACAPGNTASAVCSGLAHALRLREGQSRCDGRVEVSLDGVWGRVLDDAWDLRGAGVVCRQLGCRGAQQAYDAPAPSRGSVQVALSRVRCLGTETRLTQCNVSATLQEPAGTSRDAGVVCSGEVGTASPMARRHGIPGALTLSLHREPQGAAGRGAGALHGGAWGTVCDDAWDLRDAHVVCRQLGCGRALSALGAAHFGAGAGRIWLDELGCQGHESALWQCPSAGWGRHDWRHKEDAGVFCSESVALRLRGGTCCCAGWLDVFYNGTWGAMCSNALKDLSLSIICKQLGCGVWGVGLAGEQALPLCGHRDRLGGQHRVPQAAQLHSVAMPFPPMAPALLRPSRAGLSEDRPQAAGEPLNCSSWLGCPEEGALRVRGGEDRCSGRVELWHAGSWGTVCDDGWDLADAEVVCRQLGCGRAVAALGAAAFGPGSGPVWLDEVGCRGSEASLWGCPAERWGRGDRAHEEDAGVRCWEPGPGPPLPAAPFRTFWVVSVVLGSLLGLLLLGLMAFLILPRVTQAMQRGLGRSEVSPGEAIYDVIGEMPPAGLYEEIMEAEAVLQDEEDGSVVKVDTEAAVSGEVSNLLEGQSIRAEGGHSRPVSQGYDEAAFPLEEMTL
Sequence of UniProt Q92686 (Q92686 whole entry, looked up): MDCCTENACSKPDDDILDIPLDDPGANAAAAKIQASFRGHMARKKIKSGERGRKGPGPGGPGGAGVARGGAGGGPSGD
Sequence of UniProt Q99549 (Q99549 whole entry, looked up): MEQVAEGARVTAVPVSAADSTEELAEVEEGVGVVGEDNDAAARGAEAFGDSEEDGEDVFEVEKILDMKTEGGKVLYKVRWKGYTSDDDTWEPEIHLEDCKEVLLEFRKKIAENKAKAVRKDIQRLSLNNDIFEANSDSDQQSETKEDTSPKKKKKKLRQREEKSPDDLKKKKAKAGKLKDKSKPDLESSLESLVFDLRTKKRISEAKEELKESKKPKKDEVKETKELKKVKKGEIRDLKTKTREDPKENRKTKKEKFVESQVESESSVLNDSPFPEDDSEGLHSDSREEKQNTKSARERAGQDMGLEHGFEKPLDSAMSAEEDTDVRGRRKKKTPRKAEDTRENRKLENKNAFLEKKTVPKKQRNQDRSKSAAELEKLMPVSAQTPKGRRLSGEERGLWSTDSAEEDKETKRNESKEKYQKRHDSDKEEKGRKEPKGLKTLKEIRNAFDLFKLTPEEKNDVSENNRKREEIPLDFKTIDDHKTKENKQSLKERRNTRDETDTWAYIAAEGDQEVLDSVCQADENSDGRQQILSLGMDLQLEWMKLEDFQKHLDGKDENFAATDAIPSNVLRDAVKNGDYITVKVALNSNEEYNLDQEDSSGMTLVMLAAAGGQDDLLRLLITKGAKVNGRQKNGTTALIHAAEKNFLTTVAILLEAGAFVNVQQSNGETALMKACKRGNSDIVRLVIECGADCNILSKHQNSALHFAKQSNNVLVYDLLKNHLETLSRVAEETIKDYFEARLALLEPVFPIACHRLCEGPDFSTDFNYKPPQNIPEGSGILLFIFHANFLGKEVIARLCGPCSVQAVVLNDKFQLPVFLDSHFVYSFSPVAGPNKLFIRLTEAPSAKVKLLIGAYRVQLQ
Sequence of UniProt Q9UI43 (Q9UI43 whole entry, looked up): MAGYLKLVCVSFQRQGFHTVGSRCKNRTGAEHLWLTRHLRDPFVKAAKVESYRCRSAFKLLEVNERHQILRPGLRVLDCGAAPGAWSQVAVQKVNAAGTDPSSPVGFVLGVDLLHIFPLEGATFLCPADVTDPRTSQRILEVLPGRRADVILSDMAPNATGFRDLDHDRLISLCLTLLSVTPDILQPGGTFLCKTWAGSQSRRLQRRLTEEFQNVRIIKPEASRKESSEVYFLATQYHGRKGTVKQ

Target	log2 fold change (volasertib)	log2 fold change [1]	log2 fold change (epoxomicin)	log2 fold change [2]	log2 fold change [3]	log2 fold change [4]	log2 fold change (rosiglitazone)	log2 fold change [5]	log2 fold change [6]	log2 fold change (saracatinib)	log2 fold change (sotrastaurin)	log2 fold change (alvocidib)	log2 fold change [7]	log2 fold change (defactinib)	log2 fold change [8]	log2 fold change [9]	log2 fold change (Tubastatin A)	log2 fold change [10]	log2 fold change (rucaparib)	log2 fold change (encorafenib)
NUMBL (UniProt Q9Y6R0)	0.019	0.073	-0.01	0.023	0.007	-0.023	-0.051	0.041	-0.259	-0.088	-0.412 (active)	0.07	0.144	-0.101	-0.015	0.098	–	–	–	–
NA isoform 3 (UniProt Q4G0T1)	-0.051	0.026	–	0.004	–	-0.019	0.008	-0.008	–	-0.011	0.035	0.039	0.007	0.034	-0.053	-0.001	0.04	–	–	–
NA, A0A1W2PSA9	–	–	–	–	0.08	–	–	0.279	0.057	-0.046	–	0.168	–	–	-0.107	–	-0.17	–	–	–
OSBPL2 (UniProt Q9H1P3)	0.025	–	–	–	–	–	–	–	–	–	–	-0.197	–	–	–	–	–	–	–	–
PAFAH2 (UniProt Q99487)	-0.058	–	–	-0.328	–	0.005	0.082	-0.059	–	0.023	-0.074	-0.112	-0.179	-0.093	-0.133	-0.067	-0.196	–	–	–
NCK1 (UniProt P16333)	-0.306	0.109	-0.053	-0.312	–	0.044	0.223	0.027	–	-0.198	-0.521 (active)	-0.005	-0.071	-0.125	0.158	-0.122	0.126	–	–	–
MT-ND2 (UniProt P03891)	-0.021	-0.113	–	-0.007	0.106	0.195	0.04	-0.13	0.033	-0.183	–	-0.321	0	-0.008	-0.295	0.085	-0.044	–	–	–
MYSM1 (UniProt Q5VVJ2)	–	–	–	–	–	–	0.157	–	–	–	-0.294	–	–	–	–	–	–	-0.17	0.003	0.13
MXRA7 isoform 3 (UniProt P84157)	-0.01	–	–	–	–	–	–	–	–	–	–	–	–	–	–	–	–	–	–	–
MPHOSPH8 isoform 2 (UniProt Q99549)	0.012	–	0.16	–	–	-0.093	–	0.058	–	0.088	0.018	0.005	–	0.015	-0.064	0.013	0	–	–	–
MRM2 (UniProt Q9UI43)	-0.083	0.008	–	0.065	–	-0.122	–	-0.042	–	0.173	–	-0.364	0.033	-0.24	0.004	0.101	-0.07	–	–	–
ORC3 (UniProt Q9UBD5)	–	–	–	–	–	–	–	–	–	–	–	–	–	–	–	–	–	-0.167	0.061	0.032
NRGN (UniProt Q92686)	0.052	-0.088	0.162	0.021	0.14	–	0.127	–	-0.547	–	–	–	0.01	–	–	–	–	–	–	–
NA, A0A2R8Y3M9	-0.134	0.014	–	–	-0.015	–	0.117	0.376	0.005	0.171	0.191	0.214	–	–	-0.04	–	–	–	–	–
NDFIP1 (UniProt Q9BT67)	–	-0.2	0.102	0.056	0.224	0.152	0.108	0.175	-0.062	-0.274	-0.028	-0.088	0.124	0.015	-0.187	-0.115	0.056	0.211	0.286	-0.001
